The source of these data is PubChem BioAssay.

Assay [1] in a line: rapamycin-like changes in RPL19A-GFP expression – cell-based, S. cerevisiae, multiplex flow cytometry, primary screen (AID 1862; in the data active means percent of DMSO control GFP below about 86%;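 further: lower values mimic rapamycin by blocking the RPL19A rise seen in DMSO cells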). The following applies: S. cerevisiae RPL19A-GFP strain, flow cytometry fluorescence, 3 h; at 10 µM; stronger effect = lower value.
The nature of assay [2]: TOR pathway GLN3 branch reporter MEP2-GFP changes – S. cerevisiae, multiplex flow cytometry, primary screen (AID 1867;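 active means GFP response, as percent of the DMSO control, above the screen-wide mean plus 3 SD, about 139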;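 further: median GFP channel fluorescence of barcode-gated MEP2-GFP cells measured by flow cytometry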). The conditions noted are these: S. cerevisiae MEP2-GFP strain, 3 h, at 10 µM, stronger effect = higher value, 100% means same as DMSO wells.
A short description of assay [3]: TOR pathway RTG branch CIT2 reporter changes – S. cerevisiae, GFP fusion, multiplex flow cytometry, primary screen (AID 1870;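 active means percent response above a set limit, the screen-wide mean plus 3 SD, cut at about 130% in these data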;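 further: barcoded CIT2-GFP strain pooled with four other GFP strains with rapamycin as positive control; median GFP fluorescence per well over plate mean of DMSO wells so 100% = DMSO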). The conditions noted are these: S. cerevisiae CIT2-GFP expression, 3 h, at 10 µM, stronger effect = higher value.
Assay [4] can be described thus: TOR pathway LAP4-GFP level changes – S. cerevisiae, multiplex flow cytometry, primary screen (AID 1873;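 active means GFP signal, as percent of the solvent control, above the screen mean plus 3 SD, about 149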). The following applies: S. cerevisiae LAP4-GFP expression, 3 h, at 10 µM, stronger effect = higher value.
Assay [5] is described as follows: yeast AGP1-GFP level changes, GLN3 branch – cell-based, multiplex flow cytometry, S. cerevisiae, primary screen (AID 1887;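 active means GFP signal above the screen-wide mean plus 3 SD, that is over about 124.5% of the solvent control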;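 further: AGP1-GFP fusion strain of S. cerevisiae within a five-strain barcoded multiplex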). The following applies: 3 h, at 10 µM, stronger effect = higher value.
A short description of assay [6]: reduced mouse 2C T cell binding to pMHC/ICAM-1 vesicles – MLPCN validation set, flow cytometry, LFA-1/ICAM-1 modulator project, pilot screen (AID 2523;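 active means response below a set limit, under 55% cells CD8-positive and vesicle-bound, and CD8 cells' 90th-percentile brightness under 279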;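 on vesicle binding response: mean PE anti-B7-1 fluorescence of CD8+ cells relative to row control; 100% = QL9-loaded vesicles with DMSO vehicle in the same plate row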). The conditions noted are these: 2C mouse CD8+ T cells, at 7 µM, stronger effect = lower value; double positive events: measured here: CD8+/vesicle+ event percentage.
Assay [7] concerns the target Integrin beta-1 (Homo sapiens) + Integrin alpha-4 (Homo sapiens) (UniProt P13612+P05556). As to the kind of experiment: alpha4beta1 integrin LIBS antibody binding reduction – U937 cells, HUTS-21 mAb, flow cytometry, validation set, VLA-4 allosteric modulator project, pilot screen (AID 2674;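 active means inhibition above 50%, about 3 SD of the validation set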;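 further: antibody binding induced by the VLA-4 ligand LDV present at three times its Kd; 0% = LDV ligand with antibody and no compound and 100% = antibody without LDV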). The conditions noted are these: HUTS-21 LIBS mAb binding, at 6.7 µM, stronger effect = higher value, binding induced by LDV ligand.

Assay [8] in a line: calorie-restriction mimetic ROS inhibitors, yeast – validation compound set, pilot screen (AID 2706;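 active means superoxide response below 65% of plate, a cut near 3 SD across the whole screen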;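 further: yeast exposed to compound for one week at 30 degrees C before staining; 100% = mean of all compound wells on the same plate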). The conditions noted are these: S. cerevisiae aging, superoxide DHE fluorescence; at 10 µM, stronger effect = lower value.
Assay [9] concerns the target Beta-adrenergic receptor kinase 1 (Homo sapiens) (UniProt P25098). As to the kind of experiment: GRK2 binders displacing RNA aptamer, biochemical, validation, human GRK2, bead flow cytometry (AID 488806;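 active means aptamer binding inhibition above 30%, about 3 SD of noise from non-fluorescent compounds; inactive means inhibition at or below 30%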). The following applies: bead-bound GRK2, FAM-aptamer displacement, at 10 µM, stronger effect = higher value.
The target in assay [10] is Beta-2 adrenergic receptor (Homo sapiens) (UniProt P07550). As to the kind of experiment: agonist-induced loss of surface beta2AR – cell-based, FAP fluorogen, flow cytometry, validation set, pilot screen (AID 504459;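 active means percent response above 42, roughly 3 SD of non-fluorescent test compounds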;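 further: agonist-driven loss of surface beta2AR via internalization measured by FAP dye flow cytometry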). The following applies: Am2.2-beta2AR cells, at 10 µM, stronger effect = higher value.
Beta-2 adrenergic receptor (Homo sapiens), sequence (P07550 whole entry, looked up): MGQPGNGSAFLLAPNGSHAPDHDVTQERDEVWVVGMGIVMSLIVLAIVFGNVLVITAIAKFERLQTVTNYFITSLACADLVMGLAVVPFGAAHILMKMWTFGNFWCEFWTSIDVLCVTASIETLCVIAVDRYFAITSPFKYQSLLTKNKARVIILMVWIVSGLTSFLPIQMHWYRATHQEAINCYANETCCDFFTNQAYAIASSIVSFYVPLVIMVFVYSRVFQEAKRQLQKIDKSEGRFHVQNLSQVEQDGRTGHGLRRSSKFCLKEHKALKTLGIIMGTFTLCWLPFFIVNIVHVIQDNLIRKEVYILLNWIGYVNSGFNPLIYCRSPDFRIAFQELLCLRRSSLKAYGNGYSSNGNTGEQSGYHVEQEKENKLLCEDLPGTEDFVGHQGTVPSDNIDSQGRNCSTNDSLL
For assay [11], the target named is AP-2 complex subunit beta (Homo sapiens) (UniProt P63010). As to the kind of experiment: beta-arrestin/AP2 interaction blockers – biochemical, validation set, GST-AP2 beads, flow cytometry, pilot screen (AID 504541;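 active means inhibition above 54%, about 3 SD of non-fluorescent compounds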;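 further: AP2 carries R879A mutation and is captured from E. coli lysate; bead-bound FITC arrestin peptide fluorescence measuring arrestin peptide binding to AP2; 0% = DMSO wells and 100% = excess unlabeled arrestin peptide control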). The conditions noted are these: FITC arrestin peptide, at 10 µM, stronger effect = higher value, AP2 beta2 appendage fragment, R879A mutant.
AP-2 complex subunit beta (Homo sapiens), sequence (P63010 whole entry, looked up, the tested form may be a part, one chain of several): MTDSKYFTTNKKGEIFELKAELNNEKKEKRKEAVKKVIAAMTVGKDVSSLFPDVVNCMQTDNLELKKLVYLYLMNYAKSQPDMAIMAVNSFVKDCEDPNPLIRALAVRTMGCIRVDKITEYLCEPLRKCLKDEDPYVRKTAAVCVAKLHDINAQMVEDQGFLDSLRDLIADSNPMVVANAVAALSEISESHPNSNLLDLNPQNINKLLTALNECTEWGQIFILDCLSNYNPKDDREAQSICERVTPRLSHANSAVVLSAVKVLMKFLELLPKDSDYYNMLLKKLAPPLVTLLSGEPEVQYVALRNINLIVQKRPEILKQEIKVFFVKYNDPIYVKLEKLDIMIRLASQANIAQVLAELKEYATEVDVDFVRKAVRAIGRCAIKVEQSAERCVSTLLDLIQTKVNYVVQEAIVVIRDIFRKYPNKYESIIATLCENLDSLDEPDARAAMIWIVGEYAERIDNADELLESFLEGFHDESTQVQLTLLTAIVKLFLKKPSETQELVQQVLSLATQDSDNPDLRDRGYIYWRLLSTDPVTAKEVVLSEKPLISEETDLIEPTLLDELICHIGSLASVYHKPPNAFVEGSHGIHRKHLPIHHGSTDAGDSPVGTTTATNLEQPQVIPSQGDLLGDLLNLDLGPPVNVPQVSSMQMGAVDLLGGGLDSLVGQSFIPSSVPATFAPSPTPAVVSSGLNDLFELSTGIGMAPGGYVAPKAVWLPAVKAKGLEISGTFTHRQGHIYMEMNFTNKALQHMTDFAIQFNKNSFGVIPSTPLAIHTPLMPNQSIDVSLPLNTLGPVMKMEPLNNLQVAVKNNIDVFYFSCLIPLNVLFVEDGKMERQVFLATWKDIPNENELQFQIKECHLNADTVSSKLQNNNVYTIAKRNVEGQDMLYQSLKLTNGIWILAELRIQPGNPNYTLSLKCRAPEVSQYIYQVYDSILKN
Assay [12] in a line: cytosolic pH regulators acting via V-ATPase – S. cerevisiae, pHLuorin, HTS validation (AID 504600; in the data active means response above about 15%;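 further: plate controls were DMSO for no effect and reference compound for full effect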). The conditions noted are these: V-ATPase proton transport, at 10 µM, stronger effect = higher value.
Assay [13] deals with anti-desmoglein-3 scFv antibody binding to human DSG3. In words: blockers of pathogenic pemphigus antibody–desmoglein-3 binding – biochemical, validation compound set, bead-based, flow cytometry, pilot screen (AID 588368;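 active means binding below the plate cutoff, the plate median minus 3 SD, with a reading above zero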;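 further: signal is the median channel fluorescence of bead-bound GFP antibody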). The following applies: Protein G beads, DSG3-Fc, scFv-GFP binding, at 10 µM, stronger effect = lower value.
For assay [14], the target named is ATP-binding cassette sub-family B member 6 (Homo sapiens) (UniProt Q9NP58). As to the kind of experiment: blockers of ABCB6-driven porphyrin uptake – K562-ABCB6 cells, flow cytometry, validation set, pilot screen (AID 588550;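 active means inhibition above the screen-wide mean plus 3 SD, about 51%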;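 further: 0% = DMSO wells and 100% = benzethonium chloride 70 µM positive control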). The following applies: K562-ABCB6 porphyrin accumulation, 1 h, at 10 µM, stronger effect = higher value.
ATP-binding cassette sub-family B member 6 (Homo sapiens), sequence (Q9NP58 whole entry, looked up): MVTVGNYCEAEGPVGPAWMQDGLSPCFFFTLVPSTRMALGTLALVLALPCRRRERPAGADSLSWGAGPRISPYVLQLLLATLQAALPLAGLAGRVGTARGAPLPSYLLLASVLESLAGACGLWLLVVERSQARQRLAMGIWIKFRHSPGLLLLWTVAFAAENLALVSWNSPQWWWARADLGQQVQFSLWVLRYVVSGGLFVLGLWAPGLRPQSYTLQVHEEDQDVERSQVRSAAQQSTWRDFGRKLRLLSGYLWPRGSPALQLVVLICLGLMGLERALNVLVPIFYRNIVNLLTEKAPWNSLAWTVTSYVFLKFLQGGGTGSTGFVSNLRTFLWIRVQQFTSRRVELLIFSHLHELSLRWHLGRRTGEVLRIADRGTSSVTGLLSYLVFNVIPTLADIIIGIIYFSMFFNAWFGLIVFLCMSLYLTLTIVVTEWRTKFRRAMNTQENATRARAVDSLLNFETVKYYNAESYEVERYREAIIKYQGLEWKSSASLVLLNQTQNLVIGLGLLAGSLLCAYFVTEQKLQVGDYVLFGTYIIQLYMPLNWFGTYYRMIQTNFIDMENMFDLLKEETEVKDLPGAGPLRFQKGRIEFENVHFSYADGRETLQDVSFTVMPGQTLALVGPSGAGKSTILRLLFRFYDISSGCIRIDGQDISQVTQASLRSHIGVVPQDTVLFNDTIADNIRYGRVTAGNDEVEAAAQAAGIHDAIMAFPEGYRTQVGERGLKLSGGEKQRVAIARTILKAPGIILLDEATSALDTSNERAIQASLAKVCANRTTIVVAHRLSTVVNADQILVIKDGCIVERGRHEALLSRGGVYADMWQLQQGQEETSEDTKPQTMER
Assay [15] is described as follows: AML differentiation inducers, ER-HoxA9 marrow cells – cell-based, GFP/MAC1 double positive, flow cytometry, validation set, primary screen (AID 588685).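 Further: compound exposure lasts four days before antibody staining and flow analysis; 0% = DMSO wells and 100% = 5 µM fulvestrant positive control.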 The following applies: stronger effect = higher value, normalized: vehicle 0, fulvestrant 100.
A short description of assay [16]: Nile Red efflux blockade in pump-expressing yeast – validation compound set, multiplex, phenotypic, pilot screen (AID 588506;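 active means efflux inhibition above 0.42, the validation set average plus 4 SD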;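 further: Nile Red retained in cells so higher fluorescence means more efflux inhibition; 0 = negative control wells and 1 = enniatin B 25 µM full block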). The conditions noted are these: S. cerevisiae pump-expressing triplex, Nile Red efflux flow cytometry; at 10 µM; stronger effect = higher value; the pumps come from Candida albicans.

Results filed as inconclusive are left out. Activity calls are given as the source filed them.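 How the source made its calls, unless noted: active means differentiation response of at least 50%, scaled between solvent and reference control, from cells with both markers; inactive means the rest.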

Beta-adrenergic receptor kinase 1 (Homo sapiens), sequence (P25098 whole entry, looked up): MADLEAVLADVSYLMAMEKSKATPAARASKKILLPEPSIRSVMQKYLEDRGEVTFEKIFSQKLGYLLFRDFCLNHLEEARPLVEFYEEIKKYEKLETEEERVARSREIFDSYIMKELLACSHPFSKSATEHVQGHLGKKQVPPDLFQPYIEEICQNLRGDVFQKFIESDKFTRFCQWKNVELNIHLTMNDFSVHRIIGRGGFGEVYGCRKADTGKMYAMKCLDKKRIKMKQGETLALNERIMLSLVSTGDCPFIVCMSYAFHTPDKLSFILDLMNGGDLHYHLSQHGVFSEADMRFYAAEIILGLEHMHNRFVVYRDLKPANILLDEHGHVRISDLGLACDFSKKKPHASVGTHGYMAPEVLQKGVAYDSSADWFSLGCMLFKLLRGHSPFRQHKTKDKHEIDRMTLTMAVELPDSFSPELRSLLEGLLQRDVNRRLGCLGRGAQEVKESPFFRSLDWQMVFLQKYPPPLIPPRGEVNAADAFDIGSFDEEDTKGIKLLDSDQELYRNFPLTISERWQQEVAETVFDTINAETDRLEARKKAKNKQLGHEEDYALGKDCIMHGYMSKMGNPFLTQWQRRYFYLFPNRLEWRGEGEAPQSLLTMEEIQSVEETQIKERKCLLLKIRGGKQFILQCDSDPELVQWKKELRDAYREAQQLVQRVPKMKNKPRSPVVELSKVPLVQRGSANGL
Integrin beta-1 (Homo sapiens) + Integrin alpha-4 (Homo sapiens), sequence (P05556 whole entry, looked up): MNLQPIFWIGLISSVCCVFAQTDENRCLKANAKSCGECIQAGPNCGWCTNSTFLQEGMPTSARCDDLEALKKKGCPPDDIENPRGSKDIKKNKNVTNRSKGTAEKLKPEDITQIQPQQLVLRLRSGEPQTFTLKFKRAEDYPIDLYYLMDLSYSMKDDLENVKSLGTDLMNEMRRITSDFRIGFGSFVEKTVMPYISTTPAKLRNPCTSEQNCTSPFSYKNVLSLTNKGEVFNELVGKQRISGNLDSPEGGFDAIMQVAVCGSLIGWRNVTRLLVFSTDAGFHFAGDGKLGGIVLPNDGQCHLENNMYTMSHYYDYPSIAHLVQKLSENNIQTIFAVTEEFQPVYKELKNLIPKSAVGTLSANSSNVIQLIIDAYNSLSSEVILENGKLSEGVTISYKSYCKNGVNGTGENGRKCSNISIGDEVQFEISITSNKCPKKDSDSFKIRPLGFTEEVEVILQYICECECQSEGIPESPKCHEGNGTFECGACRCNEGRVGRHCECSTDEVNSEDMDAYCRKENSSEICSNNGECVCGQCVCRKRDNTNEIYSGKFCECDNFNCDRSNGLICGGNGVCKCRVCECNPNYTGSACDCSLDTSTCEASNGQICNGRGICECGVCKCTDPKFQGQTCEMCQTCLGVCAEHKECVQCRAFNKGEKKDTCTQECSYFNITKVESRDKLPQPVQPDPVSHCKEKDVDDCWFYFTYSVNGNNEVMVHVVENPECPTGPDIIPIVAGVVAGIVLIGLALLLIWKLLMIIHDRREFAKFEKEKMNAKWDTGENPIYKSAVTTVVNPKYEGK
Integrin beta-1 (Homo sapiens) + Integrin alpha-4 (Homo sapiens), sequence (P13612 whole entry, looked up): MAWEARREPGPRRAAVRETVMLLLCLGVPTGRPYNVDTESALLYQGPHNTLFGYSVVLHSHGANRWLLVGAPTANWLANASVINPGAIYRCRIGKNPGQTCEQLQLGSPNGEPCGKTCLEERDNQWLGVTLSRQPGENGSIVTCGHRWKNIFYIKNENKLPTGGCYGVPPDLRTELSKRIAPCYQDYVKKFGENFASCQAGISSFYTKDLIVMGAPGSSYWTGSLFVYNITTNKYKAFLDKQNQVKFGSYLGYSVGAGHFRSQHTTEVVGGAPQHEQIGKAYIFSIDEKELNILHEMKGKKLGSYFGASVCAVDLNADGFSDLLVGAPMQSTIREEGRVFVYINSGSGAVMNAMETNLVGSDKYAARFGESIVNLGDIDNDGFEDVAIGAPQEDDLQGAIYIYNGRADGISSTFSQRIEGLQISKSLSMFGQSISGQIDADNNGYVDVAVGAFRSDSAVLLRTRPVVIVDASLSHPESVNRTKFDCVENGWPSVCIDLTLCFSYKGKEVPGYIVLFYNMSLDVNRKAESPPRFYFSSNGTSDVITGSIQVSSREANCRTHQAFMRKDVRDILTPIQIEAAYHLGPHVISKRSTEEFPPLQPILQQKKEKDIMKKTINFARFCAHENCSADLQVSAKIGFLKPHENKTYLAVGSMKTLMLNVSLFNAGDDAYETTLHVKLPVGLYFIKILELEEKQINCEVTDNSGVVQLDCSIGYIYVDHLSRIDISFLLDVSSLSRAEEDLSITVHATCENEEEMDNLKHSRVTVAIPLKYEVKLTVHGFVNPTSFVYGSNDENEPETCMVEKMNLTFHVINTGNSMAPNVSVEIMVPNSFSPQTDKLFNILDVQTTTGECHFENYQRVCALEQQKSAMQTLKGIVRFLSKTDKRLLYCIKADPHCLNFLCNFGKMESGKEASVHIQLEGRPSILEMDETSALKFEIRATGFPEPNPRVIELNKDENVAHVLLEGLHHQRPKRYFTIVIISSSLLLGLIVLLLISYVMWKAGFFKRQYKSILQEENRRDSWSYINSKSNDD

On to `COc1ccc(CN(CCN(C)C)c2ccccn2)cc1`, for which the percent of DMSO control GFP in [1] was 102% (inactive). Further, the GFP response vs DMSO was 107% (inactive) in assay [2] and 103% (inactive) in assay [4]. The percent response of DMSO control in assay [3] is 108% (inactive). The GFP response, % of DMSO in [5] is 107% (inactive). In [6], this molecule had a double positive events of 60.3%. Also, in [6], the vesicle binding response was 60% (inactive). Besides, the values for the inhibition in [7], in [11] and in assay [14] were 2.66% (inactive), -5.39% (inactive) and 4% (inactive), respectively. The superoxide response (% of plate) in assay [8] was 109% (inactive). Besides, the aptamer binding inhibition in assay [9] was 0% (inactive). The response in [10] is -10.3% (inactive); in [12], 0.3% (inactive). Besides, the binding (% of control) in assay [13] is 99.3% (inactive). For the same molecule, the differentiation response in [15] was 2.2% (inactive).
For `COc1cccc(C2CCCN2Cc2nc(CCC(C)C)no2)c1` (stereo not given), the percent of DMSO control GFP in assay [1] is 101% (inactive). In addition, the GFP response vs DMSO in assay [2] is 116% (inactive); in assay [4], 109% (inactive). Also, in [3], the percent response of DMSO control is 103% (inactive). For the same molecule, the GFP response, % of DMSO in [5] was 101% (inactive). Also, in assay [6], the double positive events is 54.6%. The vesicle binding response in [6] is 135% (inactive). In addition, the figures for the inhibition in assay [7], in [11] and in assay [14] were -9.57% (inactive), 5.57% (inactive) and 8% (inactive), respectively. In addition, the superoxide response (% of plate) in [8] was 102% (inactive). The aptamer binding inhibition in [9] was 0% (inactive). Also, in assay [12], the response was 3.31% (inactive). Moreover, the binding (% of control) in assay [13] was 104% (inactive). Further, in assay [16], the efflux inhibition (fraction of control) is 0.25 (inactive). In addition, the differentiation response in assay [15] is 4.64% (inactive).
In the case of `CC(C(=O)O)c1ccc(N2Cc3ccccc3C2=O)cc1` (stereo not given), in [1], the percent of DMSO control GFP is 98.4% (inactive). Also, the values for the GFP response vs DMSO in assay [2] and in assay [4] were 103% (inactive) and 119% (inactive), respectively. In addition, the percent response of DMSO control in assay [3] is 93.9% (inactive). For the same molecule, the GFP response, % of DMSO in [5] was 90.4% (inactive). In addition, the double positive events in assay [6] was found to be 62.1%. The vesicle binding response in assay [6] was 2350% (inactive). The inhibition in [7] is -7.47% (inactive); in assay [14], 1% (inactive). For the same molecule, the superoxide response (% of plate) in assay [8] is 112% (inactive). Also, in assay [9], the aptamer binding inhibition was -4% (inactive). Also, the figures for the response in [10] and in assay [12] were 3.47% (inactive) and 0.33% (inactive), respectively. The binding (% of control) in assay [13] was 107% (inactive). Besides, in [16], the efflux inhibition (fraction of control) is -0.41 (inactive). For the same molecule, the differentiation response in assay [15] is -1.12% (inactive).
Regarding `CC(C)(C)NC[C@H](O)COc1nsnc1N1CCOCC1`, the percent of DMSO control GFP in assay [1] is 94.4% (inactive). Further, the GFP response vs DMSO in assay [2] was 136% (inactive); in assay [4] it was 78.7% (inactive). Besides, the percent response of DMSO control in assay [3] is 108% (inactive). The GFP response, % of DMSO in [5] was 93.1% (inactive). Further, in assay [6], the double positive events was determined as 70.5%. In addition, the vesicle binding response in assay [6] is 173% (inactive). Besides, the inhibition in assay [7] was 17.1% (inactive); in [11], -3.6% (inactive); in [14] it was 9% (inactive). Also, the superoxide response (% of plate) in [8] was 91.1% (inactive). In addition, the aptamer binding inhibition in assay [9] is 3% (inactive). Also, the response in assay [12] is 4.73% (inactive). Besides, in [13], the binding (% of control) is 96.3% (inactive). For the same molecule, the efflux inhibition (fraction of control) in assay [16] was 0.05 (inactive). Also, the differentiation response in [15] was -0.82% (inactive).
For `C[C@]12CC[C@H]3C(=CCc4cc(O)ccc43)[C@@H]1CCC2=O`, the percent of DMSO control GFP in assay [1] is 101% (inactive). The GFP response vs DMSO is 94.8% (inactive) in assay [2] and 110% (inactive) in [4]. In addition, the percent response of DMSO control in assay [3] was 90% (inactive). In addition, in [5], the GFP response, % of DMSO was 92.1% (inactive). The molecule further displayed a double positive events in assay [6] of 59.4%. Further, in assay [6], the vesicle binding response is 172% (inactive). Further, the results for the inhibition in assay [7], in [11] and in assay [14] were 7.22% (inactive), 2.28% (inactive) and 4% (inactive), respectively. The superoxide response (% of plate) in [8] is 102% (inactive). Also, in assay [9], the aptamer binding inhibition is 7% (inactive). Moreover, the response in [12] was -1.47% (inactive). Further, in assay [13], the binding (% of control) is 103% (inactive). Also, the efflux inhibition (fraction of control) in assay [16] was 0.25 (inactive). Moreover, the differentiation response in [15] was 1.41% (inactive).
